Measurements: the supplement of paper PMC10849652
Targets with a hit are over-represented here; the source holds about 7,900 in all. About 0.6% of all pairs of compound and target were hits. Unmarked numbers belong to inactive results.

Chain of UniProt Q9UJ14 (Q9UJ14 whole entry, looked up): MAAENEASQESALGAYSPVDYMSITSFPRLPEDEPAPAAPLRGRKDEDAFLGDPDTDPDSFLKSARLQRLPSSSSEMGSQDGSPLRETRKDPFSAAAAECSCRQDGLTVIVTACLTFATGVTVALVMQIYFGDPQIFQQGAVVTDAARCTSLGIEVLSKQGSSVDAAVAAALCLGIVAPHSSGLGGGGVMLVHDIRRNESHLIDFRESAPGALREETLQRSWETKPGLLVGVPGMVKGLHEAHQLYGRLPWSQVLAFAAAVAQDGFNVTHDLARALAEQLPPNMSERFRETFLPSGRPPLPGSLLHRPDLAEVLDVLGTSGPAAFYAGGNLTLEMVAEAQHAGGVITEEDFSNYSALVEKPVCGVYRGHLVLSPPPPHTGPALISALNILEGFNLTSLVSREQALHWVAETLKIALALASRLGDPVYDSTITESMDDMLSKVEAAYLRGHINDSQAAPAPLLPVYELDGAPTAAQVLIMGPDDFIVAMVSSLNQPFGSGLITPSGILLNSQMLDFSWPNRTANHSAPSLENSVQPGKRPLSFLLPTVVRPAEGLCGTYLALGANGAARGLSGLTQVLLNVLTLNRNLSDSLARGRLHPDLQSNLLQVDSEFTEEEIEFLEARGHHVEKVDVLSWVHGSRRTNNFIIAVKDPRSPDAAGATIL
Chain of UniProt P08236 (P08236 whole entry, looked up): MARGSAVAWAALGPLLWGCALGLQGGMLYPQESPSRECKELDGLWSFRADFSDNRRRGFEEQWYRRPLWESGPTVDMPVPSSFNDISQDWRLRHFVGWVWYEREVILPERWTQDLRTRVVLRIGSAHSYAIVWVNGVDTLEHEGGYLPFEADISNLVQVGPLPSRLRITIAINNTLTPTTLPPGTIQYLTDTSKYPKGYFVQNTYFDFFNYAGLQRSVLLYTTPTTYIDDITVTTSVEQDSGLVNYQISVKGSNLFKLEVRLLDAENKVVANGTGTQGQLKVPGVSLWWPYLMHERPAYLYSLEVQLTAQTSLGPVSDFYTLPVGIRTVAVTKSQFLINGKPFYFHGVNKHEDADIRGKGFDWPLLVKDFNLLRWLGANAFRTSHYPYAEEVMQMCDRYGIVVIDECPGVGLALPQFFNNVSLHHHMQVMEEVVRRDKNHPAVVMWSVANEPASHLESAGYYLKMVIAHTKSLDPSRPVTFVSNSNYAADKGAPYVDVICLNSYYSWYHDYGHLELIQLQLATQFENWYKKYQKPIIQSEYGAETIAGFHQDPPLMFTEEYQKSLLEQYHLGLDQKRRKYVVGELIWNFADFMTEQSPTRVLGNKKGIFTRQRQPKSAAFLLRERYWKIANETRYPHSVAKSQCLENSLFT
Chain of UniProt Q9NP66 (Q9NP66 whole entry, looked up): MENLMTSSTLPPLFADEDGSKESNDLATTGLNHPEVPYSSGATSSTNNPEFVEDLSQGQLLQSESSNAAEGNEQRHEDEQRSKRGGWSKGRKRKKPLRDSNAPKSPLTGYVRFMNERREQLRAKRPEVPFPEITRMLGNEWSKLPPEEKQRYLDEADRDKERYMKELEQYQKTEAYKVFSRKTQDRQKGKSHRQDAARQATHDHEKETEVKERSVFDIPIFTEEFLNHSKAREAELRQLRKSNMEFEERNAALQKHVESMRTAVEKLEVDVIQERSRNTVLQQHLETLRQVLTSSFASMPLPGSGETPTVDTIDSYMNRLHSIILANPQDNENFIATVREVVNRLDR
Chain of UniProt P15260 (P15260 whole entry, looked up): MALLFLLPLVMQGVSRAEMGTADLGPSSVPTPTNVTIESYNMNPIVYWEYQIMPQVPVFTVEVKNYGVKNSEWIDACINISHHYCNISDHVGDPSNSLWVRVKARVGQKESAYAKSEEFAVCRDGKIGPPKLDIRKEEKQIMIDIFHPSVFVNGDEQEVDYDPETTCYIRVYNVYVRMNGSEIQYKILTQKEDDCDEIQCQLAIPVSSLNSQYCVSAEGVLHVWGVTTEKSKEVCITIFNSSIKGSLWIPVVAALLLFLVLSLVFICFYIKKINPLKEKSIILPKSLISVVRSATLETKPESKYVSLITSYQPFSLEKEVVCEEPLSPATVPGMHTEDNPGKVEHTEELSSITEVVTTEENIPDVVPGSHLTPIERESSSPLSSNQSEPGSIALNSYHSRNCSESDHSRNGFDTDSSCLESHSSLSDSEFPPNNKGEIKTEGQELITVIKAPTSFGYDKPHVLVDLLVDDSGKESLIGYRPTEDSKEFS
Chain of UniProt Q9UK97 (Q9UK97 whole entry, looked up): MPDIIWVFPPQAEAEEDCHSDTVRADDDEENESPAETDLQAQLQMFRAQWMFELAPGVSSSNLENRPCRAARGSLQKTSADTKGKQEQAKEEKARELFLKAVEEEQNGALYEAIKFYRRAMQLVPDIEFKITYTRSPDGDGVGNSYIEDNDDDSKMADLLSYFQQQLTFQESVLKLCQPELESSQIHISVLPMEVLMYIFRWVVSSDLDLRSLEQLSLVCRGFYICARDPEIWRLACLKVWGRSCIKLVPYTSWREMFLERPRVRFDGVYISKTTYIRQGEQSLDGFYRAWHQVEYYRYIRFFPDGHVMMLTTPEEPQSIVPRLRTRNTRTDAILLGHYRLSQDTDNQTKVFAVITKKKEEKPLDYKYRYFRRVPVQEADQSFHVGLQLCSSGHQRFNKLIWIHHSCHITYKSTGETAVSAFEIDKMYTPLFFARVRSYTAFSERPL
Chain of UniProt Q9BTY2 (Q9BTY2 whole entry, looked up): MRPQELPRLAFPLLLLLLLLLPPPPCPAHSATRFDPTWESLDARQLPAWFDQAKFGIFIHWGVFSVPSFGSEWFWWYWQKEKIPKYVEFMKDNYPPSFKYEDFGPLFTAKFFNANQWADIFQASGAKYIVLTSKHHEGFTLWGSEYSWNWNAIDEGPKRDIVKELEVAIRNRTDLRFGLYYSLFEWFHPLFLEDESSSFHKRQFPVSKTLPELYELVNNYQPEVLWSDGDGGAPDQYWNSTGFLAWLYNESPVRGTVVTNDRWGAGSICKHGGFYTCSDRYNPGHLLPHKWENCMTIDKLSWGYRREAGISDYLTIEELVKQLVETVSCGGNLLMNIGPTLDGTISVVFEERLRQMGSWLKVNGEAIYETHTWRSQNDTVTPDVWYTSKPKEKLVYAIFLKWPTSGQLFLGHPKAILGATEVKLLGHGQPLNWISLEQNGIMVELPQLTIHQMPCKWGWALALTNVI
Chain of UniProt Q9BUP3 (Q9BUP3 whole entry, looked up): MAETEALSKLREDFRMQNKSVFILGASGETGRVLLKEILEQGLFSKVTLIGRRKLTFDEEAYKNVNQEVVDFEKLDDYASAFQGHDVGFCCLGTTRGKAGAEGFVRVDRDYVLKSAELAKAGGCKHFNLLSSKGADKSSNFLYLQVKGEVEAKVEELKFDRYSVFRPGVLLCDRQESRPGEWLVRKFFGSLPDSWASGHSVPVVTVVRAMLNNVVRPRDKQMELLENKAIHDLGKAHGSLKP
Chain of UniProt Q8TEQ6 (Q8TEQ6 whole entry, looked up): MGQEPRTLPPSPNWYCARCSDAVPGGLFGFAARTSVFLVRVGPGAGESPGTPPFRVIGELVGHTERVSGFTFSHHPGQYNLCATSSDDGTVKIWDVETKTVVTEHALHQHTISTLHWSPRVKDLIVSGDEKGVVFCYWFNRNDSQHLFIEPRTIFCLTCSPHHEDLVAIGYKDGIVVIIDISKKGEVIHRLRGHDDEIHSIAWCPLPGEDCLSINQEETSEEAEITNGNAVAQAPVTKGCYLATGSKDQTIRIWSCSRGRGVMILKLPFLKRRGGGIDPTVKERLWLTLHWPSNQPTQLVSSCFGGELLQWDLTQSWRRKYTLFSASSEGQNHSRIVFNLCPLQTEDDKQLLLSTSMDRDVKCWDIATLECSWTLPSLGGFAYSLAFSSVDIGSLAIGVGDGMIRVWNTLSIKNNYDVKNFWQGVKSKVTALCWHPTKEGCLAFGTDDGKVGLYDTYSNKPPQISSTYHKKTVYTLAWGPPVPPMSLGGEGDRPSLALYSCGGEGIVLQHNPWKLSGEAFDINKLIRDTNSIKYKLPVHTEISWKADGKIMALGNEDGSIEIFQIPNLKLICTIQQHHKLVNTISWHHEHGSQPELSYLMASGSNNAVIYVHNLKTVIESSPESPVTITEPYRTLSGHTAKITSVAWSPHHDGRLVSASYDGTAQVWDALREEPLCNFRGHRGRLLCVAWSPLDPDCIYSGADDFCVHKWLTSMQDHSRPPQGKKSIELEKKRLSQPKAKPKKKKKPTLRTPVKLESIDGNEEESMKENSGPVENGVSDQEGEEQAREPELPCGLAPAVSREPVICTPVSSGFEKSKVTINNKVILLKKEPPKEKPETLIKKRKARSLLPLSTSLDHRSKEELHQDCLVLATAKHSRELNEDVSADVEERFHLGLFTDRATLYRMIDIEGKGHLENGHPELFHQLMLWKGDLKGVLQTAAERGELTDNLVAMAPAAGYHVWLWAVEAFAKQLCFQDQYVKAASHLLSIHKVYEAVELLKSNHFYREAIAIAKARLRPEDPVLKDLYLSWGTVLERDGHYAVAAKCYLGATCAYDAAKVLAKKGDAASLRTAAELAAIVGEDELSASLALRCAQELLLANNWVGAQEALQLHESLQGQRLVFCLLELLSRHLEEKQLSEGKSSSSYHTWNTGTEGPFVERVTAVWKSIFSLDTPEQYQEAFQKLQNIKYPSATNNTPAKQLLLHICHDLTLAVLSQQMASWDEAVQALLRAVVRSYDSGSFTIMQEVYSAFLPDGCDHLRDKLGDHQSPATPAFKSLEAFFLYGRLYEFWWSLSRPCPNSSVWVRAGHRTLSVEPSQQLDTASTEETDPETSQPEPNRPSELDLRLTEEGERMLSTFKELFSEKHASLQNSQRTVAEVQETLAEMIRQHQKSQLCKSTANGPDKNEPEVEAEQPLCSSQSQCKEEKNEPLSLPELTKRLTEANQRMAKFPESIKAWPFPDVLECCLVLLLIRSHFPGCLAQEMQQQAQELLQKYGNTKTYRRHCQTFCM
Chain of UniProt P05114 (P05114 whole entry, looked up): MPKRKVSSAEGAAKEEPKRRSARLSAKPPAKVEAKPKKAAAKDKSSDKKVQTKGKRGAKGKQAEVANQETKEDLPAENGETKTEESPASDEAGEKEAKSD

Each target was assayed with FC(F)(F)c1ccc(/C=C/c2nc(COc3ccc(CCCCn4ccnn4)cc3)co2)cc1 [mubritinib] (assay: log2 fold change, soluble protein after heating vs DMSO (PISA); higher = thermal stabilisation; K562 cells, 10 uM, 30 min; active = over 0.2 and 3.5 SD of the protein, either way, in both replicates (recomputed)).
In short: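 K562 cells at 2×10^6 cells/mL were exposed to 10 μM compound for 30 min, then aliquots were heated for 3 min across 48°C-58°C, pooled, and extracted in PBS containing 0.5% NP-40 at 4°C. The supernatant after 21,000xg for 90 min was taken as soluble protein and measured by TMTpro 16plex LC-MS/MS with channel sums equalised. Thermal stability is reported relative to control samples, with values from duplicates. Fold changes are given on a log2 scale.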
FDPS (UniProt P14324) showed a log2 fold change of 0.39. GLUD1 (UniProt P00367) was tested, and the log2 fold change was 0.046. With GLRX3 (UniProt O76003) the log2 fold change was -0.004. In the case of GTF3A (UniProt Q92664), the log2 fold change is reported as 0.06. Work on GLS (UniProt O94925) yielded a log2 fold change of -0.285. For GUSB (UniProt P08236), the log2 fold change was -0.136. Target FERMT3 (UniProt Q86UX7) has a log2 fold change of 0.051. Target GSK3A (UniProt P49840) has a log2 fold change of 0.038. With HLTF (UniProt Q14527) the log2 fold change was 0.051. With HTATIP2 isoform 3 (UniProt Q9BUP3) the log2 fold change was -0.063. In the case of HMGN1 (UniProt P05114), the log2 fold change is reported as -0.049. Work on GTPBP6 (UniProt O43824) yielded a log2 fold change of 0.058. In the case of HEATR5B (UniProt Q9P2D3), the log2 fold change is reported as 0.034. FUCA2 (UniProt Q9BTY2) showed a log2 fold change of 0.013. Work on GALNT4 (UniProt Q8N4A0) yielded a log2 fold change of 0.035. Target HAT1 (UniProt O14929) has a log2 fold change of -0.033. GHDC (UniProt Q8N2G8) showed a log2 fold change of 0.01. IFNGR1 (UniProt P15260) showed a log2 fold change of 0.299. Work on HDAC2 (UniProt Q92769) yielded a log2 fold change of 0.015. With GALNT11 (UniProt Q8NCW6) the log2 fold change was 0.088. In the case of HNRNPH1 (UniProt P31943), the log2 fold change is reported as -0.044. GOLPH3 (UniProt Q9H4A6) was tested, and the log2 fold change was 0.07. With HMG20A (UniProt Q9NP66) the log2 fold change was -0.021. FBXO9 (UniProt Q9UK97) showed a log2 fold change of -0.265. In the case of GLUD2 (UniProt P49448), the log2 fold change is reported as 0.041. Work on GTF3C5 isoform 3 (UniProt Q9Y5Q8) yielded a log2 fold change of 0.065. GSTO1 (UniProt P78417) was tested, and the log2 fold change was 0.018. In the case of HECTD1 (UniProt Q9ULT8), the log2 fold change is reported as -0.144. With FRA10AC1 isoform 3 (UniProt Q70Z53) the log2 fold change was 0.011. With HBQ1 (UniProt P09105) the log2 fold change was 0.039. Target GEMIN5 (UniProt Q8TEQ6) has a log2 fold change of 0.043. IFRD2 isoform 2 (UniProt Q12894) was tested, and the log2 fold change was 0.073. HIC2 (UniProt Q96JB3) was tested, and the log2 fold change was -0.051. With GGT7 (UniProt Q9UJ14) the log2 fold change was 0.021. FUT8 (UniProt Q9BYC5) gave a log2 fold change of -0.037.
